The panel holds about 83,000 compounds, 20% with a hit somewhere; the sample as a whole holds those more often.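 Assay: single dose, 48 h. Readout: percent growth (0 = no net growth; negative = cell death). Active: <10.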 Calls of active or inactive are those of the source.

The subject of this assay is UACC-257 melanoma. As to the kind of experiment: NCI-60 one-dose screen, 48 h (100 = growth as untreated, 0 = no growth, -100 = all killed). As to conditions: 10 µM unless noted.
`CC(=O)O[C@H]1CC[C@]2(C)[C@H]3CC=C4[C@@H]5CC(C)(C)CC[C@]5(C(=O)OCC(COC(=O)C(Cl)Cl)(COC(=O)C(Cl)Cl)NC(=O)C(Cl)Cl)CC[C@@]4(C)[C@]3(C)CC[C@H]2C1(C)C`: the growth was 42.5% (inactive).
Take `Clc1ccc(Cl)c(N=Cc2ccc3c(c2)OCO3)c1`: the growth was 103% (inactive).
Consider `CCN(CC)c1ccc2c(cc1=O)[C@@H](NC(C)=O)CCc1cc(OC)c(OC)c(OC)c1-2`, for which the growth was 63.1% (inactive).
Next, `COc1ccc(CNc2c3ccccc3nc3ccc(OC)cc23)cc1`: 6.58% (active); `NC(=O)c1ccc[n+](Cc2ccccc2)c1`: 95.3% (inactive).
With `N/N=C(\C(=N\N)c1ccccc1)c1ccccc1`, the growth was 107% (inactive).
With `CC1=C(O)C(=O)CC1`, the growth is 97.4% (inactive).
`CCN(CC)CCCC(C)Nc1ccnc2ccc(Oc3ccccc3)cc12` (centres undefined): the growth is -54.1% (active).
Next, `COc1cc2ncnc(Nc3ccc(S(=O)(=O)Nc4nccs4)cc3)c2cc1OCCCN1CCOCC1`: 101% (inactive); `CC(=O)Cc1ccccn1`: 103% (inactive); `CC1OC(n2c3ccccc3c3c4c(c5c6ccccc6[nH]c5c32)C(=O)N(CCN[C@H]2CCC[C@@H]2N)C4=O)CC(O)C1O` (some centres undefined): 54.9% (inactive).
In the case of `O=C(C(=O)N1CCCC1)c1cn(CCCn2cc(C(=O)C(=O)N3CCCC3)c3cc(Br)ccc32)c2ccc(Br)cc12`, the growth was 76.4% (inactive).
For `CCCCCCCOc1cccc(/C=C2\N=C3SCCCN3C2=O)c1`, the growth was 114% (inactive).
For the molecule `COc1ccc(NC(=O)c2sc3c(=O)[nH]c(C(F)(F)F)nc3c2C)cc1`, the growth is 105% (inactive).
To `C=C[C@H]1CCC/C=C/[C@@H]2C[C@H](O)C[C@H]2[C@H](O)/C=C/C(=O)O1` belongs 4.69% (active); to `C=CC(=O)N1CN(C(=O)C=C)CN(C(=O)C=C)C1`, 48% (inactive); to `CC(C)CCSc1nc(Nc2ccccc2)c(C#N)c(-c2ccc(F)cc2)n1`, 52.7% (inactive).
As to `COC(=O)c1ccc2c(c1)nc(-c1cc3ccccc3[nH]c1=O)n2-c1cc(C(C)(C)C)[nH]n1`, the growth was 78.5% (inactive).
Regarding `O=C1NN(C(=O)c2ccccc2)C(c2ccc(Cl)c(Cl)c2)=C/C1=C\c1ccccc1[N+](=O)[O-]`, the growth was 35.4% [6.75 µM] (inactive).
As for `O=C(CCl)Nc1ccc2c(c1)C(=O)c1ccccc1C2=O`, the growth was 36.2% (inactive).
For the molecule `CCOC(=O)C1C(=O)C=C(c2cc(OC)c(OC)c(OC)c2)CC1c1sc(N(C)Cc2ccccc2)nc1Cl` (centres undefined), the growth is 90.4% (inactive).
Turning to `N/C(=N\OC(=O)c1ccccc1)C(C(=O)NOC(=O)c1ccccc1)C1CCCCC1` (centres undefined), the growth was 92.2% (inactive).
Next, `C=C(C)[C@@H]1CC[C@]2(C(=O)O)CC[C@]3(C)[C@H](CC[C@@H]4[C@@]5(C)C[C@@H](CC#Cc6ccc(C(C)=O)s6)[C@H](O)C(C)(C)[C@@H]5CC[C@]43C)[C@@H]12`: 40.2% (inactive); `CC(C)[C@@H]1C=C2CC[C@H]3[C@](C)(CN)CCC[C@]3(C)[C@H]2CC1`: 104% (inactive).
In the case of `COc1ccc(-c2cc(-c3cn(-c4cccc(Cl)c4)nc3-c3ccc(OC)cc3)[nH]c(=S)n2)cc1`, the growth was 71.5% (inactive).
Consider `CCN1CCN(Cc2ccc(NC(=O)Nc3ccc(-n4ccc5c(NC(=O)c6ccccc6)nccc54)cc3)cc2C(F)(F)F)CC1`, for which the growth was -69.6% (active).
Next, `Clc1ccc(C2=NN[C@H](c3cn(-c4ccccc4)nc3-c3ccccc3)C2)cc1`: 66.3% (inactive).
To `CC(C)CC1NC(=O)C(CC(C)C)N(CO)C1=O` (centres undefined) belongs 102% (inactive); to `c1ccc(-c2ccc(-c3ccccc3)[nH]2)cc1`, 101% (inactive).
To `C=CCN(CC#N)CC=C` belongs 99.5% (inactive); to `COc1ccc2c(c1)sc1nc(-c3ccccc3)c(-c3cccc4ccccc34)n12`, 68.4% (inactive); to `CC(C)c1nc2ccccc2n1CC(=O)N/N=C/c1cccc(O)c1`, 87.7% (inactive).
Take `CCCCCCCC/C=C\CCCCCCCC(=O)OCCCCCC`: the growth was 95.7% (inactive).
Take `CCN(CC)c1ccc(/C=N/NC(=O)c2ccc(S(C)(=O)=O)cc2)c(O)c1`: the growth is -11.5% (active).
Consider `CC(=O)CC(c1ccc([N+](=O)[O-])cc1)c1c(O)c2ccccc2oc1=O` (centres undefined), for which the growth is 120% (inactive).
For `CC1CCCN(CCCCOc2ccc(-c3ccc(C#N)cc3)cc2)C1` (centres undefined), the growth was 66.6% (inactive).
For the molecule `Cn1c(-c2ccccc2)cc(=O)n1-c1ccccc1`, the growth is 97.4% (inactive).
Next, `O=C(NCCN1CCCC1)n1cc(-c2ccncc2)c(-c2cc(O)cc(Cl)c2)n1`: 43.4% (inactive); `C(=Nc1ccc(-c2ccc(N=Cc3ccccc3)cc2)cc1)c1ccccc1`: 109% (inactive).
